Records with an inconclusive call do not appear. Entries that show only a call come without a potency. Unmarked numbers belong to inactive results. The source made the active and inactive calls. The call rests on the fitted dose curve; in most records, active means well fitted cell-killing curve with a large enough effect in the repeat runs; inconclusive means weak or mixed curves, or effect the other way; inactive means flat fitted curve, though single readings scatter.
Experiment: qHTS RealTime-Glo MT Cell Viability Assay in HEK293 cells - 32 hour (AID 1224868); further: nearly all actives have a fitted effect of over 50% in size; on activity change, negative = cytotoxic: top concentration of the series differs between compounds
Conditions: RealTime-Glo luminescence; series mostly up to 76.8 µM
From the text: National Center for Advancing Translational Sciences [NCATS]
NIH Chemical Genomics Center [NCGC]
U.S. Environmental Protection Agency [EPA]
National Institutes of Environmental Health Sciences [NIEHS]
National Toxicology Program [NTP]
U.S. Food and Drug Administration [FDA]
Measure of cell viability is critical in the cell-base assay. Analysis of cell viability is necessary for the characterization of cell responses to cytotoxic drugs and environmental stress. A RealTime-Glo MT Cell Viability Assay to monitor cell viability in real time of continues cell culture during 40 hours of compound treatment was used to screen Tox21 10K library compounds in Hek293 cells. The RealTime-Glo MT Cell Viability Assay is a nonlytic, homogeneous, bioluminescent method to measure cell viability in real time using a simple, plate-based method. The assay involves adding NanoLuc luciferase and a cell-permeant prosubstrate to cells in culture. Viable cells reduce the proprietary prosubstrate to generate a substrate for NanoLuc luciferase. This substrate diffuses from cells into the surrounding culture medium, where it is rapidly used by the NanoLuc Enzyme to produce a luminescent signal. The signal correlates with the number of viable cells, making the assay well suited for cytotoxicity studies.
Tox21 Assay Protocol Summary:
The mixture of Hek293 cell suspension and reagents were dispensed at 600cells/6 ul/well in 1536-well tissue culture treated black solid bottom plates using a Multidrop dispenser. After the assay plates were incubated at a 37 C/5% CO2 incubator for 5 hours, 23 nL of compounds dissolved in DMSO, positive and negative controls was transferred to the assay plate by a pintool work station. The plates were incubated at 37 C for 40 hours. The luminescence intensity were measured at 0h, 8h, 16h, 24h, 32h and 40h time points using ViewLux plate reader during compound treatment.
Potency means the concentration at half of the fitted maximal effect.

SMILES | Potency | activity change, negative = cytotoxic
CCO[Si](CCCN=C=O)(OCC)OCC | inactive | –
c1ccc(SCCSc2ccccc2)cc1 | inactive | –
O=C1OC(=O)c2cc([N+](=O)[O-])ccc21 | inactive | –
CC(O)CN(CCCN(C)C)CCCN(C)C (stereo not given) | inactive | –
CCCCCCCCCCC1CO1 (stereo not given) | inactive | –
C=C(C)C(=O)NCCC[N+](C)(C)C | inactive | –
O=[N+]([O-])c1ccc(CCO)cc1 | inactive | –
COC(C(=O)O)c1ccccc1 (stereo not given) | inactive | –
C=C(C)[C@@H]1CCC2=CC(=O)C[C@@H](C)[C@]2(C)C1 | inactive | –
Nc1nc(F)nc2c1ncn2[C@@H]1O[C@H](CO)[C@@H](O)[C@@H]1O | inactive | –
CCC(=O)/C=C/c1ccc(OC)cc1 | inactive | –
COc1ccc(N=[N+]([O-])c2ccc(OC)cc2)cc1 | inactive | –
Nc1ncnc2c1ncn2Cc1c(F)cccc1Cl | inactive | –
COC(=O)CCCCCCCCC(=O)OC | inactive | –
CN(C)C(=O)C(CCN1CCC(O)(c2ccc(Cl)cc2)CC1)(c1ccccc1)c1ccccc1 | 10.7 µM (active) | –
CCCC(C)C(=O)O (stereo not given) | inactive | –
CCC(=O)Nc1cccc(N)c1 | inactive | –
CO[Si](CCCNCCC[Si](OC)(OC)OC)(OC)OC | inactive | –
CCCCCCCCN(C)CCCCCCCC | inactive | –
CC1=CCC2C(C1)C2(C)C (stereo not given) | inactive | –

SMILES | Potency | activity change, negative = cytotoxic
Cc1c(F)cc2c(=O)c(C(=O)O)cn3c2c1CCC3C (stereo not given) | inactive | –
NS(=O)(=O)c1cc(C2(O)NC(=O)c3ccccc32)ccc1Cl (stereo not given) | inactive | –
C#CC(C)(O)CC(C)C (stereo not given) | inactive | –
NS(=O)(=O)c1cc2c(cc1Cl)NC(CSCc1ccccc1)=NS2(=O)=O | inactive | –
CCCCCN(CCCCC)C(=O)C(CCC(=O)O)NC(=O)c1ccc(Cl)c(Cl)c1 (stereo not given) | inactive | –
CC/C=C\C#N | inactive | –
CC(C)(C)C(=O)/C=C/c1ccc(Cl)cc1 | inactive | –
CCCCCCCCCCCCI | inactive | –
C[N+](C)(C)CC[N+]1(C)Cc2c(Cl)c(Cl)c(Cl)c(Cl)c2C1 | inactive | –
CCn1c(=O)c2c(nc(/C=C/c3ccc(OC)c(OC)c3)n2C)n(CC)c1=O | 1.69 µM (active) | –
Cc1cc(C)c(NC(=O)CN(CC(=O)O)CC(=O)O)c(C)c1Br | inactive | –
NC(CS)C(=O)O (stereo not given) | inactive | –
CCN(CC)C(=O)c1ccc(O)c(OC)c1 | inactive | –
CC(C)CCCC(C)NCCC(C)C (stereo not given) | inactive | –
FC(F)(F)C(F)(F)C(F)(F)C(F)(F)C(F)(F)C(F)(F)C(F)(F)C(F)(F)C(F)(F)C(F)(F)F | – | -3.25% [at 6.97 µM]
CC(=O)CCc1ccc(O)cc1 | inactive | –
CCCCCCCCCCCCCCC | inactive | –
C[C@H]1O[C@@H](n2cc(F)c(=O)[nH]c2=O)[C@H](O)[C@@H]1O | inactive | –
CCN1CCCC(OC(=O)C(c2ccccc2)c2ccccc2)C1 (stereo not given) | inactive | –
C=CC(=O)OCCCCCC | inactive | –

From PubChem BioAssay (Tox21)
